# Laboratory results taken from PubChem BioAssay AID504634 (The Scripps Research Institute Molecular Screening Center, 2011).
# The campaign covered roughly 340,000 compounds. About 280 (0.082%) were called active. Shown is part of a subset that was picked to be rich in actives. A number with no mark means an inactive call. Rule as the data show it: active = inhibition mostly above about 23% (no sharp cut-off); inactive = mostly below about 18%.
# Biological target: 5-hydroxytryptamine receptor 5A (Homo sapiens) (UniProt P47898)
# Assay: inverse agonism at human 5-HT5A receptor – cell-based, luminescence, full-deck HTS, counter-screen for OPRM1-OPRD1 heterodimer inverse agonist project, primary screen (AID 504634);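 also: 0% = cells with DMSO and 100% = no-cell wells with DMSO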
# Settings: HTR5A cell line, at 9.3 µM, active compounds read high
# Chain of 5-hydroxytryptamine receptor 5A (Homo sapiens) (P47898 whole entry, looked up): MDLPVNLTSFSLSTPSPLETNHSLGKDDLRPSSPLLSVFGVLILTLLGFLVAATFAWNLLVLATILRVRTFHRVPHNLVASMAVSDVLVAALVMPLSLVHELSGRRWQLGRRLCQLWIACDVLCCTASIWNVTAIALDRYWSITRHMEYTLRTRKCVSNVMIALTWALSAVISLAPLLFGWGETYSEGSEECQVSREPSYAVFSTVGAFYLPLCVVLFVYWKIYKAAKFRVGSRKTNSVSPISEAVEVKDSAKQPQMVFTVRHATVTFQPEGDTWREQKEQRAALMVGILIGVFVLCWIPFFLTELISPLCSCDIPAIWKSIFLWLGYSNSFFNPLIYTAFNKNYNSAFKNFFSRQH
row,Compound,inhibition
1,COc1cc(N2CCCC2)c(OC)cc1/C=C(/C#N)c1cccc(Br)c1,0.8%
2,Cc1cc(-c2ccc(S(=O)(=O)N3CCN(c4cccc(C(F)(F)F)c4)CC3)s2)on1,-11.3%
3,COc1ccc(-c2nnc(SC(=O)N3c4ccccc4Sc4ccccc43)o2)cc1,-1.76%
4,OCCN1CCN(CCO)C1=S,12.7%
5,CC[C@H](C)[C@@H](C(=O)N1CCNCC1)n1cc([C@@H](N)Cc2ccc(O)cc2)nn1,-7.48%
6,Cc1ccc(S(=O)(=O)NCC(C)NS(C)(=O)=O)cc1 (stereo unspecified),-0.41%
7,CC(C)(C)c1ccc(S(=O)(=O)N2CCN(C(=O)c3ccc4c(c3)C(=O)N(Cc3ccncc3)C4=O)CC2)cc1,5.4%
8,CCCCc1c(O)nc2n(c1=O)CCS2,-25.6%
9,O=C(COc1ccccc1F)NNC(=O)c1ccc(N2CCCCC2)c([N+](=O)[O-])c1,7.26%
10,CCc1ccc(OCC(=O)N(Cc2ccccc2)C2CCS(=O)(=O)C2)cc1 (stereo unspecified),9.5%
11,CCOc1cc(S(=O)(=O)NCc2ccc3c(c2)OCO3)ccc1F,18.6%
12,CS(=O)(=O)N(CC(=O)Nc1ccc(F)cc1F)c1cccc([N+](=O)[O-])c1,14.4%
13,O=C(O)c1ccc(-n2nc(-c3ccccc3)c3ccccc3c2=O)cc1,0.76%
14,CC(C)CCNC(=O)C(C)N(C(=O)Cn1nnc(-c2ccc(F)cc2)n1)C1CCCC1 (stereo unspecified),-27.5%
15,CN1C(CC(=O)Nc2ccc(Br)cc2)c2ccccc2CC1(C)C (stereo unspecified),-2.97%
16,CC(NC(=O)c1cccc2ccccc12)c1ccc2c(c1)CCCC2 (stereo unspecified),-1.12%
17,COc1cc(NC(=O)c2ccc(CNc3c(N4CCCC4)c(=O)c3=O)cc2)cc(OC)c1OC,-11.7%
18,O=C(CCCOc1ccccc1)NNC(=O)c1ccc(Cl)cc1,-22.2%
19,Cc1cc(C)n(-c2ccc3nncn3n2)n1,5.02%

row,Compound,inhibition
1,Nc1nonc1-n1nnc(C(=O)N/N=C/c2cc(Br)ccc2O)c1CSC1=NCCS1,-4.39%
2,CCC(C(=O)OC)n1cnc2scc(-c3ccc(C)cc3)c2c1=O (stereo unspecified),18%
3,O=P(O)(CP(=O)(c1ccccc1)c1ccccc1)c1ccccc1,4.79%
4,Cc1cc(C)cc(C(=O)NC(CC(N)=O)c2ccc(N3CCC(N4CCCCC4)CC3)c([N+](=O)[O-])c2)c1 (stereo unspecified),-1.31%
5,CCn1c(=O)n(CC)c2cc(N3CCCC3)c(NC(=O)c3ccccc3Br)cc21,10.1%
6,CCOc1ncccc1C(=O)N(CC)CC(=O)Nc1ccc(NC(C)=O)cc1,-12.8%
7,Cc1nn(CCCC(=O)NCc2ccccc2Cl)c(=O)c2nccn12,-28.5%
8,CC[C@]1(C(=O)OC)[C@H]2C(=O)N(Cc3ccccc3)C(=O)[C@H]2[C@H]2CN=C(SCc3ccc(Cl)cc3)N21,4.46%
9,Cc1[nH]c2ccccc2c1C(=O)COC(=O)c1c(-c2ccccc2)noc1C,-12.9%
10,CCCCN(C(=O)c1cccc(N2C(=O)c3ccccc3C2=O)c1)c1c(N)n(CCCC)c(=O)[nH]c1=O,-1.54%
11,COc1cc(C(=S)N2CCOCC2)cc(OC)c1OC(=O)c1cc([N+](=O)[O-])c(C)c([N+](=O)[O-])c1,-9.45%
12,CSc1cccc(NC(=O)C2CCCN2S(=O)(=O)c2ccc3c(c2)CCC(=O)N3)c1 (stereo unspecified),-6.95%
13,CCCCNC(=O)C1CCC(=O)N1CCc1ccccc1 (stereo unspecified),4.38%
14,O=c1[nH]nc(Cc2ccccn2)c2ccccc12,34.8%
15,O=C(O)c1ccc(NS(=O)(=O)c2cccc3nsnc23)cc1,-11.7%
16,O=C(NCc1ccc(F)cc1)C1CCC(CNc2c(N3CCOCC3)c(=O)c2=O)CC1 (stereo unspecified),4.62%
17,CSCCC(NC(=O)COc1ccccc1)C(=O)OCC(=O)c1cc2ccccc2o1 (stereo unspecified),33.3% (active)
18,CC/C(=C\c1ccc(Cl)cc1)c1ccncc1,-7.07%
19,Cc1noc(C)c1COc1cccc(C(=O)Nc2cccnc2)c1,22.3% (active)

row,Compound,inhibition
1,Cc1cc(-c2nc(C)c(-c3nnc(SCC(=O)Nc4ccccc4)n3C)s2)no1,0.1%
2,CN(C(=O)CSc1nnc(Nc2ccccc2)s1)C1CCS(=O)(=O)C1 (stereo unspecified),16.5%
3,CC(OC(=O)c1ccccc1NCCO)C(=O)Nc1ccnn1C(C)C (stereo unspecified),-11.8%
4,CCN(c1ccccc1)S(=O)(=O)c1ccc2[nH]c(=O)[nH]c2c1,4.19%
5,COc1cc(N)c(Cl)cc1C(=O)OCC(=O)c1ccc2c(c1)NC(=O)CO2,10.7%
6,O=C(NCc1ccncc1)C1CCN(C(=O)c2cccc(Cl)c2)CC1,-13.3%
7,O=C(O)c1ccccc1NC(=S)NC(NC(=O)c1ccccc1[N+](=O)[O-])C(Cl)(Cl)Cl (stereo unspecified),-0.92%
8,COCc1cc(=O)[nH]c(SC)n1,-5.28%
9,CC(C)OC(=O)Cn1nc(C(F)(F)F)c2c1CCCC2,-22%
10,CCc1nc2ccccc2n(CCOCCOCCn2c(=O)c(CC)nc3ccccc32)c1=O,-0.84%
11,COc1ccc(-c2nnc(SCC(=O)NC3CCCCC3)o2)cc1OC,0.53%
12,COc1ccc(OCc2nnc3n2N=C(c2ccccc2)C(CC(=O)O)S3)cc1 (stereo unspecified),-14.6%
13,Cc1c(C(=O)NCCN2C(=O)S/C(=C\c3cccs3)C2=O)cccc1[N+](=O)[O-],-12.1%
14,Cc1ccc(OCCC(=O)Nc2ccc(S(=O)(=O)Nc3nccs3)cc2)cc1,-6.52%
15,COc1ccc2[nH]c3c(c2c1)CCN1C(=O)C(CC(=O)NCCc2ccccn2)C[C@H](C(=O)N2CCOCC2)[C@@]31C (stereo partly specified),2.62%
16,Cc1cc(NC(=O)CCN2CCN(Cc3ccccc3)CC2)ccc1Br,-5.24%
17,Cc1ccc(NC(=O)CSc2nc(=O)n(CCN(C)C)c3c2CCCC3)c(C)c1,8.38%
18,COc1ccccc1C1=CC(=O)CCC1,2.76%
